Test results reported in the supplement of paper PMC11732987, “Enantioselective OTUD7B fragment discovery through chemoproteomics screening and high-throughput optimisation” (Communications Chemistry, 2025).
Values without a mark were called inactive.

How the values were obtained:
Experiment in all cases: log2 ratio of Biotin-Ahx-Ub-VS probe labelling (fragment/DMSO); higher = less target engagement (more negative = stronger competition), active = hit call of the paper (q ≤ 0.05, log2 ratio ≤ -1)
Conditions in all cases: compound concentration: 200 uM; treatment time: 3 h
OTUD6B = target: T1, OTUD6B (UniProt Q8N6M0)
T1 sequence (whole entry): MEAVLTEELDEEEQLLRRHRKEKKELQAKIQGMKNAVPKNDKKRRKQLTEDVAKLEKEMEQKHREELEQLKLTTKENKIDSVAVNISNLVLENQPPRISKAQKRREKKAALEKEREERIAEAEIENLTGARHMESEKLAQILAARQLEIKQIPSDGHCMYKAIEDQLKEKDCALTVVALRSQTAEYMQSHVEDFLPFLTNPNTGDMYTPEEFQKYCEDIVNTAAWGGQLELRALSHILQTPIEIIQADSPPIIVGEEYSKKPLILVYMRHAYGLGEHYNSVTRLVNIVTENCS
In short: (§1)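 Labelling with Biotin-Ahx-Ub-VS (0.5 µM final, 1 h) followed a 3 h triplicate treatment of HEK293T lysate (495 µg per sample, Tris/CHAPS/IGEPAL buffer with protease inhibitors) with fragment at 200 µM or vehicle. Labelled DUBs were NeutrAvidin-enriched, digested with LysC and trypsin, and run by diaPASEF LC-MS/MS. The values, average log2 fragment/vehicle ratios by unpaired t-test, come from global-median-normalised Spectronaut label-free quantities. Proteins with ≥2 unique peptides were used.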

OTUD7B = target: T2, OTUD7B (UniProt Q6GQQ9)
T2 sequence (whole entry): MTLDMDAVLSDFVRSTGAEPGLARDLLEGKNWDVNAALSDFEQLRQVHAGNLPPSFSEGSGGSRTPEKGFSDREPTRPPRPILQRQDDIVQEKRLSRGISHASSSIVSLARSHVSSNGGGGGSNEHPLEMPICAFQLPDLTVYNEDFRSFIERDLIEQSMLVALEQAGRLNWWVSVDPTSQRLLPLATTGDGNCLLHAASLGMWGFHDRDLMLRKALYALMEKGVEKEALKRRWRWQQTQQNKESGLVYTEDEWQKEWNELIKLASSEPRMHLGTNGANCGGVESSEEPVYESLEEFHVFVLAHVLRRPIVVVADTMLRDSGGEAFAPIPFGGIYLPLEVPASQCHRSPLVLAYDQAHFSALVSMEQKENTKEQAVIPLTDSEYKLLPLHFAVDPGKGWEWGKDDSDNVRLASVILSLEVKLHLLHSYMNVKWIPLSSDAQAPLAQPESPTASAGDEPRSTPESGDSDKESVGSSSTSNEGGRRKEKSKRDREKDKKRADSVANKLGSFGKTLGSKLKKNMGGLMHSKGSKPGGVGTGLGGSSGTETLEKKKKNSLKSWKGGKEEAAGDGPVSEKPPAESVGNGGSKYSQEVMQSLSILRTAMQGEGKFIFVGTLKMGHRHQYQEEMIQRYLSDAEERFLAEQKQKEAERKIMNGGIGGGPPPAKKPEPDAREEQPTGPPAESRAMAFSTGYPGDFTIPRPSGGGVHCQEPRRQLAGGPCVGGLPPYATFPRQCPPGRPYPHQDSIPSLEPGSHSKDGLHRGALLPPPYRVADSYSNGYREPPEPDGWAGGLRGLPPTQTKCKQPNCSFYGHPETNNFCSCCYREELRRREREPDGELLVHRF
In short: as §1

PRPF8 = PRPF8 (UniProt Q6P2Q9)
In short: as §1

PSMD7 = target: T3, PSMD7 (UniProt P51665)
T3 sequence (whole entry): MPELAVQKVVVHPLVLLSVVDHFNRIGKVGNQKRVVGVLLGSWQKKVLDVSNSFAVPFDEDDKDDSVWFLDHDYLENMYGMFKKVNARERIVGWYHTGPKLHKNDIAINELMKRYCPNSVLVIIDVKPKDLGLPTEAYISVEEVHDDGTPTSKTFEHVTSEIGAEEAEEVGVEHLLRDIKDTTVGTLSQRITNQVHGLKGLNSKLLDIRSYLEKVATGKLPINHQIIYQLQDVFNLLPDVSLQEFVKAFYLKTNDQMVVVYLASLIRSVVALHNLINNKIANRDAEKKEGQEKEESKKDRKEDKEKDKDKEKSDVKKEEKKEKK
In short: as §1

UCHL1 = UCHL1 (UniProt P09936)
In short: as §1

UCHL3 = target: T4, UCHL3 (UniProt P15374)
T4 sequence (whole entry): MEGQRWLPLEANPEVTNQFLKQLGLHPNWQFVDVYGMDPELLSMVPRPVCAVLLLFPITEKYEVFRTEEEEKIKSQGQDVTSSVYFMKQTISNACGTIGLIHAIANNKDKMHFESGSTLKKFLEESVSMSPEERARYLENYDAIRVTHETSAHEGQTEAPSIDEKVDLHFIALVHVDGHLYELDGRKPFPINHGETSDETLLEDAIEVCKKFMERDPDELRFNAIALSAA
In short: as §1

UCHL5 = target: T5, UCHL5 (UniProt Q9Y5K5)
T5 sequence (whole entry): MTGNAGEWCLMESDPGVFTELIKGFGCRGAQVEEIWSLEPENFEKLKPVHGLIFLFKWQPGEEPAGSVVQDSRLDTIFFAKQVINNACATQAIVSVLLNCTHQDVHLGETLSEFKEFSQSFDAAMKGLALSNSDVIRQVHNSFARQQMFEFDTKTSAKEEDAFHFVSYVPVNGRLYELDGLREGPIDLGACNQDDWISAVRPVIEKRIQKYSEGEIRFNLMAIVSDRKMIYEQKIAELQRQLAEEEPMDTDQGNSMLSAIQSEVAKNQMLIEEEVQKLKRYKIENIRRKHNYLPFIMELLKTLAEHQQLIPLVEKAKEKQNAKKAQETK
In short: as §1

USP10 = USP10 (UniProt Q14694)
In short: as §1

USP15 = target: T6, USP15 (UniProt Q9Y4E8)
T6 sequence (whole entry): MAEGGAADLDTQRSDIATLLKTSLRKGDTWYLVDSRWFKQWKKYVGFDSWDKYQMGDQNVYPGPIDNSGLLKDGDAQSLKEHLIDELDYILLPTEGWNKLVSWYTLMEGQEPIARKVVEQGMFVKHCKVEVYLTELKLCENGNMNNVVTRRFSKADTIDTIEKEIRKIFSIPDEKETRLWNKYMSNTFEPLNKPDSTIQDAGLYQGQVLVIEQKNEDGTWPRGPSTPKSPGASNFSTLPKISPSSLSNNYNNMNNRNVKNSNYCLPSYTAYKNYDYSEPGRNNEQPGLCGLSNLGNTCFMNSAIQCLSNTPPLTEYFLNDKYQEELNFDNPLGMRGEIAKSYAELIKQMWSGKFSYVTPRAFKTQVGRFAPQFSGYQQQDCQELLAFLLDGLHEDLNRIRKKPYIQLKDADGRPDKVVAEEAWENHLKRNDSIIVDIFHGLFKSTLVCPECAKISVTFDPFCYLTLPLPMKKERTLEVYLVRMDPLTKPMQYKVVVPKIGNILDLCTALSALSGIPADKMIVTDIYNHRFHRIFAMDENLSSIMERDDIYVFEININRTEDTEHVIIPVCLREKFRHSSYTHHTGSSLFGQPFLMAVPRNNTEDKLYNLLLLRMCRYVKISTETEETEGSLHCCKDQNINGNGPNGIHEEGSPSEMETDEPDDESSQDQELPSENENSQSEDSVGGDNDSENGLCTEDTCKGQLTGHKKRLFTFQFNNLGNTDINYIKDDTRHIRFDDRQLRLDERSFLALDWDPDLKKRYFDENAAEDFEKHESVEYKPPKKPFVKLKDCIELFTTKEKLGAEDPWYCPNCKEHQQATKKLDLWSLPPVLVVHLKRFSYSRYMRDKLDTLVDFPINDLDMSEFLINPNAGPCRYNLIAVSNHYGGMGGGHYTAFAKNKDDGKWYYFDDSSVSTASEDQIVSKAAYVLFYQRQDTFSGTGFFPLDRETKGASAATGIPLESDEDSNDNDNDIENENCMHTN
In short: as §1

USP16 = USP16 (UniProt Q9Y5T5)
In short: as §1

Sequence of USP16 (Q9Y5T5 whole entry, looked up): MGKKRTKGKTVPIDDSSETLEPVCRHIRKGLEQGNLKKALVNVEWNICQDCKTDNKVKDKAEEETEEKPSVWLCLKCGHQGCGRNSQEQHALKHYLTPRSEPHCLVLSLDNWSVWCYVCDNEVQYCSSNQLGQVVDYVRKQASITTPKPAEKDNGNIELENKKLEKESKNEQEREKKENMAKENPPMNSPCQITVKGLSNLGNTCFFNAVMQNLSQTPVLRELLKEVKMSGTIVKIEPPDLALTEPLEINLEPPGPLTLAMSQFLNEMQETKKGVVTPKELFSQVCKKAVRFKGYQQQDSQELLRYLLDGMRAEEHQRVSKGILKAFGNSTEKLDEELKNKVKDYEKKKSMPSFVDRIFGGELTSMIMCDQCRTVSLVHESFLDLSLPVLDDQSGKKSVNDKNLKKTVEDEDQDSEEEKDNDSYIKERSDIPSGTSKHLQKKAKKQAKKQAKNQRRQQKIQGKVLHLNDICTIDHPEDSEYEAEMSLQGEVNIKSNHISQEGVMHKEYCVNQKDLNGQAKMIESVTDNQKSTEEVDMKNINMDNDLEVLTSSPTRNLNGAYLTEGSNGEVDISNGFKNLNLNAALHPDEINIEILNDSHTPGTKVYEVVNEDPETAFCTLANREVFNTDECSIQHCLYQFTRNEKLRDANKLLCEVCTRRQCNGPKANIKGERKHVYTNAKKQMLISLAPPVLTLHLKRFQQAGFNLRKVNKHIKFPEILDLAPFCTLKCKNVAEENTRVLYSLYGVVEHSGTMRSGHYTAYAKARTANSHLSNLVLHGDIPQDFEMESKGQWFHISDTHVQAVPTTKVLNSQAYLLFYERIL
Sequence of USP10 (Q14694 whole entry): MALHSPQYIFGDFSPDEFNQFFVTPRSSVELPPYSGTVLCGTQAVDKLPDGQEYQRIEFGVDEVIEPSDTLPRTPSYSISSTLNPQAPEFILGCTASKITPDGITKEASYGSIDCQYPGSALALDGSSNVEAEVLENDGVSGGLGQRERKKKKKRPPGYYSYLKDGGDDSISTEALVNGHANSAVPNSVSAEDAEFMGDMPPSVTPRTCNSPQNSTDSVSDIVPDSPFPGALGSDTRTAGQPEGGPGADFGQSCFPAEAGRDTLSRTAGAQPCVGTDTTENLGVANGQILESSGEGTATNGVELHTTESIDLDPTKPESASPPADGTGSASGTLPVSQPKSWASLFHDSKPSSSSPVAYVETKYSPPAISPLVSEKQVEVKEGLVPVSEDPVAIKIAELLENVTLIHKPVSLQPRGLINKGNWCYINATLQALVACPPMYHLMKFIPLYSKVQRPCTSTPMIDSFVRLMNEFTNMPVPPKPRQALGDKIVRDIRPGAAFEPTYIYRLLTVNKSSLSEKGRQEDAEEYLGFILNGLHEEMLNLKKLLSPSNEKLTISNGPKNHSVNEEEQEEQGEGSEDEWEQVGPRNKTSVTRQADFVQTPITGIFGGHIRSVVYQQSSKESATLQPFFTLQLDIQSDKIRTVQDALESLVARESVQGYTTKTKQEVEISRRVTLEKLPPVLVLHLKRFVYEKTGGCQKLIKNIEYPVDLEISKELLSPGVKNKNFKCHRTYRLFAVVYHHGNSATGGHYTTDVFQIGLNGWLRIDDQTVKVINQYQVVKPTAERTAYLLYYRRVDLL
Sequence of UCHL1 (P09936 whole entry, looked up): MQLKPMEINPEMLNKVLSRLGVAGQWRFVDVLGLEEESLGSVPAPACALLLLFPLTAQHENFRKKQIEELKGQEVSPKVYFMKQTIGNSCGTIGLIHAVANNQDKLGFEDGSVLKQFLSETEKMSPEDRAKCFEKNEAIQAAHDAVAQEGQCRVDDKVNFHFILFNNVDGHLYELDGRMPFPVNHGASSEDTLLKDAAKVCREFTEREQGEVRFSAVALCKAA

## CN(C)C(=O)c1ccc(NC(=O)CCl)cc1
OTUD6B
  log2 ratio of Biotin-Ahx-Ub-VS probe labelling: -0.253
OTUD7B
  log2 ratio of Biotin-Ahx-Ub-VS probe labelling: -0.664
PRPF8
  log2 ratio of Biotin-Ahx-Ub-VS probe labelling: -0.106
PSMD7
  log2 ratio of Biotin-Ahx-Ub-VS probe labelling: -0.259
UCHL1
  log2 ratio of Biotin-Ahx-Ub-VS probe labelling: -1.46 (active)
UCHL3
  log2 ratio of Biotin-Ahx-Ub-VS probe labelling: -0.282
UCHL5
  log2 ratio of Biotin-Ahx-Ub-VS probe labelling: -0.194
USP10
  log2 ratio of Biotin-Ahx-Ub-VS probe labelling: -0.0447
USP15
  log2 ratio of Biotin-Ahx-Ub-VS probe labelling: 0.0049
USP16
  log2 ratio of Biotin-Ahx-Ub-VS probe labelling: -0.712
